Screening data as filed in PubChem BioAssay.
Compounds with a hit are over-represented: about 1.4% of the library has one in this group of screens.
SARS PLP yeast – inhibitors of SARS-CoV papain-like protease in yeast. AID 485353. Potency, µM (highest dose often 32.9 µM), inactives show at the highest dose activity, positive = growth rescue, most hits filed as activators. actives 0.19% (n = 330,000). S. cerevisiae expressing SARS-CoV PLpro, growth rescue; calls by dose curve; note: 0% is about no effect; nearly all actives have a fitted effect of over 55% in size
AMA1 RON2 block – disrupts binding of P. falciparum AMA1 to RON2 | AlphaScreen AMA1-biotinylated RON2 peptide binding | Potency, µM (series often up to 58.2 µM), without a hit: top-dose activity change, negative = inhibition, usual class: inhibitors | actives 0.2% (n = 360,000);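 note: 0% = vehicle wells and -100% = peptide control; nearly all actives have a fitted effect of over 45% in size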
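AMA1 (3D7) with his tag at 25 nM final met compounds first, then biotinylated RON2 peptide at 25 nM; detection used donor plus acceptor beads, 10 µg/mL apiece, read by AlphaScreen after 30 min at room temperature.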
VACV mCherry inh – inhibitors of vaccinia virus infection (mCherry reporter signal); Vaccinia virus mCherry reporter infection, fluorescence; Potency, µM (titrated, usually from 36.5 µM), for inactives: at the top dose activity change, negative = inhibition, most hits filed as inhibitors; actives 0.63% (n = 310,000); calls by dose curve; tested in A549 cells; note: % is set by controls: 0 for no effect and ±100 for the full control effect; nearly all actives have a fitted effect of over 35% in size
AmpC no deterg – AmpC beta-lactamase inhibition without detergent. P00811. AmpC nitrocefin hydrolysis, absorbance 480 nm, 0.0001% Triton. Potency, µM (titrated, usually from 57.1 µM), without a hit: at the highest dose activity change, negative = inhibition, most hits filed as inhibitors. actives 0.52% (n = 330,000). AID 485341;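 note: plate controls were no compound for no effect and no enzyme for full effect; nearly all actives have a fitted effect of over 20% in size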
Target sequence (P00811 whole entry, looked up): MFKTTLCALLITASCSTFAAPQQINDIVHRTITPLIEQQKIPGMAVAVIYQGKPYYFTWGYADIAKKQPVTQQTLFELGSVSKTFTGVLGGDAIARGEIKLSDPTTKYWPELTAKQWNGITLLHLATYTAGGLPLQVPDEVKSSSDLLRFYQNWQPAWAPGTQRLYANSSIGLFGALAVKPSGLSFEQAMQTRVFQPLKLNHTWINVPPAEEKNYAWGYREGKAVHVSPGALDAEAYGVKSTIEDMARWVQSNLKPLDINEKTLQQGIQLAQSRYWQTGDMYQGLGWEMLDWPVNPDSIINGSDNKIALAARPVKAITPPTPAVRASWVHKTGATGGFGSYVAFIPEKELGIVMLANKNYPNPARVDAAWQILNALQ
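AmpC (5.3 nM in the dispensed reagent) in 20 mM phosphate pH 7.0 with 0.01% (detergent screen) or 0.0001% Triton X-100 was preincubated with compounds for 15 min at room temperature. Nitrocefin was then added from an 800 uM solution, and hydrolysis was followed at 480 nm.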
AmpC inh detg – AmpC beta-lactamase inhibition with detergent present; AmpC hydrolysis of nitrocefin, absorbance 480 nm, 0.01% Triton; Potency, µM (doses to about 114 µM), inactives show top-dose activity change, negative = inhibition, usual class: inhibitors; actives 0.041% (n = 370,000); AID 485294; P00811;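 note: 0% = no-compound wells and -100% = no-enzyme wells; nearly all actives have a fitted effect of over 25% in size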
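AmpC (5.3 nM in the dispensed reagent) in 20 mM phosphate pH 7.0 with 0.01% (detergent screen) or 0.0001% Triton X-100 was preincubated with compounds for 15 min at room temperature. Nitrocefin was then added from an 800 uM solution, and hydrolysis was followed at 480 nm.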
Vaccinia Venus – inhibitors of vaccinia virus (Venus reporter). Vaccinia virus Venus reporter expression, fluorescence. Potency, µM (doses to about 36.5 µM), inactives show top-dose activity change, negative = inhibition, hits mostly inhibitors. actives 0.46% (n = 330,000); calls by dose curve; tested in A549 cells; note: % is set by controls: 0 for no effect and ±100 for the full control effect; nearly all actives have a fitted effect of over 30% in size
Numbers without * were called inactive; i = inactive; ? = inconclusive; nt = no result shown; [ ] = dose if it differs, or a comment. Unless noted, calls come from the whole dose curve; as a rule, active = well fitted curve in the direction sought with a large enough effect; inconclusive = small, poorly fitted or top-dose-only effect, or another doubt; inactive = no such curve, though single readings can be large; an effect the other way counts as inactive or inconclusive. Potency is the fitted concentration of half-maximal effect.

SMILES | SARS PLP yeast | AMA1 RON2 block | VACV mCherry inh | AmpC no deterg | AmpC inh detg | Vaccinia Venus
COc1ccc(OC)c(CCNC(=O)c2c(C)nn(-c3ccc(F)cc3)c2-n2cccc2)c1 | nt | nt | -9.3% | nt | 14.7% | -0.4%
O=C(CCl)Nc1cccc(S(=O)(=O)NC2=NCCCCC2)c1 | 11.6% | 20.4% | nt | -18.9% | nt | nt
COc1ccc2[nH]c3c(C)c4ccncc4c(C)c3c2c1 | -0.3% | -24.3% | 7.08µM* | 4.6% | -3.4% | 10µM*
Cc1c2ccncc2c(C)c2c1[nH]c1ccccc12 | -3.7% | 11.0% | 11.2µM* | 17.1% | -5.7% | 10µM*
CCCN(CCC)CCCNC(=S)Nc1ccc2nc(N3CCN(C)CC3)cc(C)c2c1 | -5.4% | -6.1% | nt | -11.0% | 8.6% | nt
CN(C)c1ccc(C(c2ccc(N(C)C)cc2)c2ccc([N+](=O)[O-])cc2)cc1 | -1.9% | 8.91µM* | ? | -25.4% | -11.9% | -11.0%
CCOc1ccccc1NC(=O)CSc1n[nH]c(=O)n1-c1ccccc1 | nt | -3.8% | nt | nt | nt | nt
CCc1c(C)nc(SCC(=O)Nc2nc(-c3ccc(OC)cc3)cs2)[nH]c1=O | 0.2% | 7.3% | -10.4% | 14.1µM* | 5.6% | -7.2%
O=C(/C=C/c1cccc([N+](=O)[O-])c1)Nc1cccc(NC(=O)c2ccco2)c1 | 2.0% | -28.6% | -22.6% | 3.16µM* | ? | -20.1%
CCCCC(=O)NC(c1cccc([N+](=O)[O-])c1)c1c(OC(C)=O)ccc2ccccc12 (stereo not drawn) | -8.6% | -12.1% | 28.2µM* | 20.3% | -2.4% | ?
COc1ccc(N(CC(=O)NCc2ccccc2)S(=O)(=O)c2c(C)nn(C)c2C)cc1 | -0.2% | -0.9% | -5.8% | 8.91µM* | ? | -6.9%
C=C(c1nc2ccccc2s1)C1Cc2cccc3c2N(CCC3)C1 (stereo not drawn) | nt | nt | i | nt | nt | i
CCCn1c2ccccc2c2nnc(SCC(=O)Nc3cc(C)on3)nc21 | -2.8% | -0.4% | nt | -13.4% | 0.6% | 10µM*
COc1cc(=O)n2c(c1C(=O)NC(C)c1ccco1)CCN(C(=O)c1ccc(F)cc1Cl)CC2 (stereo not drawn) | nt | nt | i | nt | nt | -12.2%
O=c1[nH]c(CN2CCN(S(=O)(=O)/C=C/c3ccccc3)CC2)nc2ccccc12 | 3.0% | 7.5% | i | 12.5% | -4.5% | -11.2%
COc1ccc(OC)c(/C=C/c2cc3ccccc3cn2)c1 | nt | nt | ? | nt | nt | -40.8%
Cc1cc(C)c(O)c(-c2n[nH]c3c2C(c2cccc(O)c2)N(Cc2ccco2)C3=O)c1 (stereo not drawn) | 0.0% | 92.1% | 10µM* | -23.0% | 1.9% | ?
N#Cc1c(N)n(C2OC(CO)C(O)C2O)c2ncnc(N)c12 (stereo not drawn) | nt | 15.5% | ? | nt | nt | 1µM*
CCOc1ccc(Br)cc1CNc1ccc2c(c1)OCCO2 | -1.4% | 31.6µM* | -7.5% | -43.3% | -13.9% | -5.5%
CCOc1ccc(NC(=O)N2CCC(n3nnc4ccccc43)CC2)cc1 | -0.7% | 10.8% | i | -14.6% | -6.9% | -11.5%
CS(=O)(=O)c1ccc(/C=C2\C=Cc3ccccc32)cc1 | nt | nt | 2.2% | nt | nt | -8.7%
CCc1ccccc1OCC(=O)Nc1ccc(S(N)(=O)=O)cc1 | -2.3% | 4.8% | nt | -27.0% | 1.7% | nt
Oc1c(C(Nc2cccnc2)c2ccc(C(F)(F)F)cc2)ccc2cccnc12 (stereo not drawn) | nt | nt | 8.91µM* | nt | nt | ?
O=C1NC[C@H](c2ccccc2)N(CCCCC2CCCCC2)C1=O | nt | 5.5% | 2.24µM* | nt | nt | ?
Cn1c(N)c(C(=O)COC(=O)CCCc2c[nH]c3ccccc23)c(=O)n(C)c1=O | 14.5% | -4.2% | nt | 32.3% | ? | -3.2%
SMILES | SARS PLP yeast | AMA1 RON2 block | VACV mCherry inh | AmpC no deterg | AmpC inh detg | Vaccinia Venus
Cc1cc(C(=O)N/N=C/c2ccc(Cl)c([N+](=O)[O-])c2)c(C)n1-c1ccc(F)cc1 | 3.4% | 8.4% | ? | 15.8µM* | -8.7% | -25.9%
CCCCC(=O)Nc1sc2c(c1-c1nc3ccccc3s1)CCN(C(C)=O)C2 | -5.6% | nt | nt | 0.501µM* | ? | nt
O=C(c1ccco1)N1CCN(/C=C2\Nc3ccccc3C(=O)N2c2ccc(F)cc2)CC1 | nt | nt | -12.0% | nt | nt | -4.2%
O=C(NC(Cc1c[nH]c2ccccc12)C(=O)Nc1ccc(F)c([N+](=O)[O-])c1)c1cccs1 (stereo not drawn) | 26.2% | 3.2%[2.32 µM] | 2.51µM* | -24.9% | ? | 2.6%
COc1cc(/C=N/N=C(/N)c2nonc2N)cc(Br)c1OCc1ccccc1C | -6.9% | 20.2% | -20.9% | -47.3% | 3.3% | -21.8%
CN(Cc1ccc(Cl)c(Cl)c1)C(C(=O)NCc1ccccc1)c1ccc(C(F)(F)F)cc1 (stereo not drawn) | nt | 0.4% | 11.2µM* | nt | nt | ?
CN(C)/C=C/c1onc(-c2c(Cl)cccc2Cl)c1C#N | -0.6% | -9.0% | -10.8% | -42.7% | 3.5% | -3.8%
C/C(=N\NC(=O)c1ccc(NS(=O)(=O)c2cccs2)cc1)c1ccc2c(c1)OCO2 | 1.7% | 23.5% | -0.6% | 17.8µM* | 1.5% | -5.9%
Cc1cc(-c2ccc(S(=O)(=O)N3CCN(c4ccc(Cl)cc4)CC3)s2)on1 | nt | nt | -3.0% | nt | 0.7% | -20.4%
O=C(O)c1cc(O)c2c(c1)[C@H]([C@H]1c3cc(C(=O)O)cc(O)c3C(=O)c3c(O[C@@H]4O[C@H](CO)[C@@H](O)[C@H](O)[C@H]4O)cccc31)c1cccc(OC3O[C@H](CO)[C@@H](O)[C@H](O)[C@H]3O)c1C2=O (stereo partly drawn) | nt | 0.891µM* | i | 1µM* | 3.6% | -14.5%
Cc1cccc(C)c1NC(=O)C(NS(=O)(=O)c1ccc2c(c1)CCC(=O)N2)c1ccccc1 (stereo not drawn) | nt | nt | -12.1% | nt | 6.0% | 3.0%
